Our source for the Potency and outcome values is PubChem BioAssay (Tox21).

Test [1] in a line: qHTS assay for small molecule agonists of the p53 signaling pathway (AID 651631; calls by dose curve; also: nearly all actives have a fitted effect of over 15% in size; also: potency is read from the fitted curve at half-maximal effect). The method, boiled down: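 We treat p53RE-bla HCT-116 cells with compounds for 16 h at 37 °C, add LiveBLAzer B/G FRET substrate for 2 h at room temperature, and measure fluorescence intensity.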
A short description of test [2]: qHTS assay for small molecules that induce genotoxicity in human embryonic kidney cells expressing luciferase-tagged ATAD5 (AID 651632). Also: nearly all actives have a fitted effect of over 15% in size. Also: potency is read from the fitted curve at half-maximal effect. The method, boiled down:
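HEK293T cells carrying luciferase-tagged ATAD5 were given compound or DMSO vehicle and incubated 16 hr at 37C, 5% CO2. Luciferase activity was read after 30 min at room temperature with Amplite; a rise signals genotoxic stress.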

Test [3] is described as follows: qHTS assay for small molecule agonists of the p53 signaling pathway - cell viability (AID 651633; calls by dose curve;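 also: p53RE-bla HCT reporter cells with a stable beta-lactamase p53 reporter; series mostly up to about 83 µM; nearly all actives have a fitted effect of over 30% in size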). In outline:
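Viability counter-read: CellTiter-Glo luminescence (30 min, room temperature) in the same p53RE-bla plates. These plates had been exposed to compounds for 16 h at 37 C.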

Test [4] in a line: qHTS assay for small molecules that induce genotoxicity in human embryonic kidney cells expressing luciferase-tagged ATAD5 - cell viability (AID 651634; calls by dose curve; also: nearly all actives have a fitted effect of over 25% in size; also: potency is read from the fitted curve at half-maximal effect). The method, boiled down:
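HEK293T cells carrying luciferase-tagged ATAD5, 2,000 cells/well, exposed to compound for 15.5 hr at 37C. Viability read as live-cell protease activity by CellTiter-Fluor fluorescence after 30 min at 37C.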
A general note: In qHTS, concentration-response curves come from the screen itself.

Test [5] in a line: qHTS assay for small molecule disruptors of the mitochondrial membrane potential - cell viability (AID 720634; calls by dose curve;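 also: human HepG2 liver cancer cells; series mostly up to about 83 µM; nearly all actives have a fitted effect of over 20% in size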). The method, boiled down:
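HepG2 cells, 2,000 per well, attached overnight, then treated 1 hr at 37 C, 5% CO2. Viability read as ATP by CellTiter-Glo luminescence after 30 min at room temperature. Read in the same wells as the m-MPI membrane-potential dye assay.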

A short description of test [6]: qHTS assay for small molecule disruptors of the mitochondrial membrane potential (AID 720635). Also: potency is read from the fitted curve at half-maximal effect. The method, boiled down: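 Mitochondrial membrane potential tracked with Mito-MPS dye, red aggregates (ex 540/em 590 nm) against green monomers (ex 490/em 535 nm). Compound treatment 1 hr at 37C, dye 30 min in HepG2.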
Test [7] in a line: qHTS assay to test for compound auto fluorescence at 590 nm (red) in HepG2 cells (AID 720674). The method, boiled down:
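1 hr compound incubation on HepG2 cells, 37 C, 5% CO2; plate read ex 540 nm / em 590 nm; intensities reported as Rose Bengal sodium equivalents.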

Test [8] in a line: qHTS assay to test for compound auto fluorescence at 535 nm (green) in HepG2 cells (AID 720675).
A short description of test [9]: qHTS assay to test for compound auto fluorescence at 460 nm (blue) in HEK293 cells (AID 720678). In outline:
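Blue-channel (Ex/Em 405/460 nm) intensity measured in HEK293 cultures after overnight compound exposure at 37C; signal expressed relative to triamterene. Cells plated 2,000 per well in 10% dialyzed FBS medium and allowed 4-5 hr to attach.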

Test [10] can be described thus: qHTS assay to test for compound auto fluorescence at 590 nm (red) in HEK293 cells (AID 720679). The method, boiled down:
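Red-channel autofluorescence (Ex/Em 540/590 nm; Rose Bengal sodium reference) was measured after overnight 37C, 5% CO2 exposure of attached HEK293 cells, 2,000 per well in medium with 10% dialyzed FBS.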

Test [11] can be described thus: qHTS assay to test for compound auto fluorescence at 535 nm (green) in HEK293 cells (AID 720680).
A short description of test [12]: qHTS assay to test for compound auto fluorescence at 460 nm (blue) in HEK293 cell free culture (AID 720681). The method, boiled down:
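Blue fluorescence (Ex 405/Em 460 nm, triamterene-equivalent) was read immediately after pin transfer of compound or DMSO into medium (DMEM, 10% FBS) without cells.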

The nature of test [13]: qHTS assay to test for compound auto fluorescence at 535 nm (green) in HEK293 cell free culture (AID 720682). In outline:
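Green-channel intensity (Ex/Em 485/535 nm) was recorded from compound-treated wells containing only DMEM with 10% FBS. Fluorescein provided the equivalency standard.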

Test [14] in a line: qHTS assay to test for compound auto fluorescence at 590 nm (red) in HEK293 cell free culture (AID 720683). The method, boiled down:
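Red-channel autofluorescence of compounds in culture medium (DMEM, 10% FBS), no cells, measured at 540/590 nm. Rose Bengal sodium is the reference fluorophore for equivalence.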

A short description of test [15]: qHTS assay to test for compound auto fluorescence at 590 nm (red) in HepG2 cell free culture (AID 720684). The method, boiled down:
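Steps: dispense MEM/10% FBS medium, no cells; pin compound or DMSO vehicle; read red channel, Ex/Em 540/590 nm. Output given as Rose Bengal sodium equivalents.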

Test [16] can be described thus: qHTS assay to test for compound auto fluorescence at 460 nm (blue) in HepG2 cell free culture (AID 720685). The method, boiled down: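 Compound (23 nL) or DMSO pinned into cell-free MEM with 10% FBS; blue fluorescence read at 405/460 nm excitation/emission, expressed as auto-fluorescence equivalency to triamterene.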
The nature of test [17]: qHTS assay to test for compound auto fluorescence at 535 nm (green) in HepG2 cell free culture (AID 720686).
In test [18] the target is Glucocorticoid receptor (Homo sapiens) (UniProt P04150). Nature of the test: qHTS assay to identify small molecule agonists of the glucocorticoid receptor (GR) signaling pathway (AID 720691; active = well fitted activation curve with a large enough effect in the signal ratio in the repeat runs, not every such curve was filed as active; the % refers to the signal ratio). In outline: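 GR-bla HeLa cells carrying a GRE-driven beta-lactamase reporter, exposed to compounds for 18 h at 37 C. Reporter activation read as fluorescence after 2 h with LiveBLAzer B/G FRET substrate at room temperature.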
Sequence of Glucocorticoid receptor (Homo sapiens) (P04150 whole entry, looked up): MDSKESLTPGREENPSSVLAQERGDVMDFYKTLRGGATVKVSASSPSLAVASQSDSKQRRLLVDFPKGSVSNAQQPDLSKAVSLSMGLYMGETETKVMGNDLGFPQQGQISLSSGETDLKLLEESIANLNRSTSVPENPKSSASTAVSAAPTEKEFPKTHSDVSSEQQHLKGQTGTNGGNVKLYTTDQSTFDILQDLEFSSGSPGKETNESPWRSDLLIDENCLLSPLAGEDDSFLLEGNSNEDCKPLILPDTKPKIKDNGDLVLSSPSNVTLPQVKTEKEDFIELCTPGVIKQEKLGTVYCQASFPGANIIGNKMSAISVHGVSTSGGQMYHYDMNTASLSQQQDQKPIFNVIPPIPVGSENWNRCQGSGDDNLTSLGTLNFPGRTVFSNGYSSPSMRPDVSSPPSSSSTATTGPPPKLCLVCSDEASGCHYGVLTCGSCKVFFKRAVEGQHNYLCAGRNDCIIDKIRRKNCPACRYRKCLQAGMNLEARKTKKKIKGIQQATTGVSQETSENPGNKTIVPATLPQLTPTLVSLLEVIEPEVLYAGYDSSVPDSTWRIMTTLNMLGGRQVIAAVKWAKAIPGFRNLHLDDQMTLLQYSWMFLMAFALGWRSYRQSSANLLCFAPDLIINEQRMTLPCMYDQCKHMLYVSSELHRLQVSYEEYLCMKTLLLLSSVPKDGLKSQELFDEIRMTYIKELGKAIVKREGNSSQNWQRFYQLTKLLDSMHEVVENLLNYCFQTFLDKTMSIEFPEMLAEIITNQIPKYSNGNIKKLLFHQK

The nature of test [19]: qHTS assay to test for compound auto fluorescence at 460 nm (blue) in HepG2 cells (AID 720687). In outline:
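Blue-channel autofluorescence (Ex/Em 405/460 nm, triamterene-equivalent) was measured after 1 hr compound exposure at 37 C, 5% CO2. Cells were HepG2, plated overnight at 37 C in MEM plus 10% FBS.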

Test [20] deals with Glucocorticoid receptor (Homo sapiens) (UniProt P04150). Nature of the test: qHTS assay to identify small molecule antagonists of the glucocorticoid receptor (GR) signaling pathway (AID 720692; active = well fitted inhibition curve with a large enough effect in the signal ratio in the repeat runs, not every such curve was filed as active; the % refers to the signal ratio). In outline:
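GR-bla HeLa cells carrying a GRE-driven beta-lactamase reporter received compound after 4 h plating, then dexamethasone (5 nM final). After 18 h at 37C, the FRET substrate was loaded for 2 h at room temperature and fluorescence read.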

Unmarked numbers belong to inactive results. Inconclusive results are not listed. Active and inactive are the calls of the source. Unless noted, calls follow the shape of the dose curve; as a rule, active = well fitted curve in the direction sought with a large enough effect in the repeat runs; inconclusive = weak or mixed curves; inactive = no such curve, though single readings can be large; an effect the other way counts as inactive or inconclusive.

Consider `CCCCCCCCCCCCCCCC(=O)OC/C=C(C)/C=C/C=C(C)/C=C/C1=C(C)CCCC1(C)C`, for which the Potency entry in test [1], in [2], in [3], in [4], in test [5] and in test [6] was “inactive” throughout. Also, the Potency result in test [9], in test [12], in test [16] and in test [18] was “inactive” each time. Further, the outcome in test [7], in test [8], in [10], in test [11], in test [13] and in test [14] was inactive. The molecule was called inactive in test [15] and in [17].
For `CNS(=O)(=O)Cc1ccc2[nH]cc(CCN(C)C)c2c1`, the Potency entry in test [1], in test [2], in [3], in test [4], in test [5] and in test [9] was “inactive” each time. The Potency result in test [16], in test [19] and in test [18] was “inactive” in each case. In test [6], the Potency was 29800 nM (active). The molecule was called inactive in [7], in test [8], in test [10], in test [11], in test [13] and in test [14]. Moreover, the call in [15] and in test [17] was inactive.
For the molecule `CCCOc1ccc2nc(NC(=O)OC)[nH]c2c1`, the figures for the Potency in test [1], in test [2] and in [4] were 298 nM (active), 1680 nM (active) and 150 nM (active), respectively. Further, the Potency result in test [3], in [5], in test [6], in test [9], in [12] and in [16] was “inactive” throughout. Moreover, the outcome in test [7], in test [8], in test [10], in test [11], in [13] and in test [14] was inactive. In addition, the call in test [15] and in test [17] was inactive.
In the case of `C1CCC2OC2C1` (stereo not drawn), the Potency result in test [1], in test [2], in [3], in test [4], in [5] and in test [6] was “inactive” each time. For the same molecule, the Potency result in [9], in [16], in test [19], in [18] and in [20] was “inactive” throughout. Also, the molecule was called inactive in [7], in [8], in test [10], in [11], in test [13] and in test [15]. In addition, the outcome in test [17] was inactive.
As for `CCCCCc1ccc(N)cc1`, the Potency result in test [1], in test [2], in test [3], in test [4], in test [5] and in [9] was “inactive” in each case. For the same molecule, the Potency entry in test [12] and in [16] was “inactive” throughout. Also, the call in [7], in [8], in test [10], in test [11], in test [13] and in [14] was inactive. Also, the call in test [15] and in [17] was inactive.
Regarding `Cc1ccc(C(C)c2ccc(C)c(C)c2)cc1C`, the Potency result in test [1], in [2], in test [3], in [4], in test [5] and in [6] was “inactive” each time. The Potency entry in test [9], in test [12], in test [19], in [18] and in test [20] was “inactive” each time. Further, the call in test [7], in test [10], in test [11], in test [13], in [15] and in test [17] was inactive.
In the case of `NC(=S)N/N=C/c1cccnc1`, the Potency result in test [1], in test [2], in test [3], in test [4], in test [5] and in [6] was “inactive” throughout. Also, the Potency result in test [12], in test [16], in test [19], in test [18] and in [20] was “inactive” throughout. In addition, the outcome in [7], in test [8], in [10], in [11], in test [13] and in [14] was inactive. Also, the result in test [15] and in test [17] was inactive.
In the case of `Nc1nc(CC(=O)O)cs1`, the Potency entry in test [1], in test [2], in test [3], in test [4], in test [5] and in test [6] was “inactive” throughout. Besides, the Potency result in [9], in [12], in test [16], in [19] and in test [18] was “inactive” in each case. Besides, the molecule was called inactive in test [7], in [8], in [10], in test [13], in test [14] and in test [15].
Consider `CC(C)CCCC(C)CCO` (stereo not drawn), for which the Potency entry in test [1], in test [2], in test [3], in test [4], in test [5] and in test [6] was “inactive” each time. For the same molecule, the Potency result in test [12], in test [16], in test [19], in test [18] and in test [20] was “inactive” throughout. The call in test [7], in test [10], in [11], in test [14], in test [15] and in test [17] was inactive.
Turning to `CC(CN)CCCN` (stereo not drawn), the Potency entry in test [1], in [2], in test [3], in test [4], in test [5] and in [6] was “inactive” in each case. Further, the Potency entry in test [9], in [12], in test [16], in test [19], in test [18] and in [20] was “inactive” throughout. Moreover, the molecule was classed as inactive in [7], in [8], in [10], in [13], in test [14] and in [15]. Also, the molecule was classed as inactive in test [17].
For the molecule `CCOC(=S)SSC(=S)OCC`, the Potency entry in test [1], in test [2], in test [3], in test [4], in [5] and in test [6] was “inactive” in each case. The Potency result in test [9], in test [12], in test [16], in test [19], in test [18] and in [20] was “inactive” each time. The result in test [7], in [8], in test [10], in test [11], in test [13] and in test [14] was inactive. In addition, the result in test [15] and in test [17] was inactive.
`CCCCCCCCN(C)C`: the Potency entry in test [1], in [2], in test [3], in test [4], in test [5] and in test [6] was “inactive” each time. Also, the Potency entry in test [9], in test [16], in test [19] and in test [20] was “inactive” in each case. The outcome in test [7], in [8], in test [10], in test [11], in [13] and in test [14] was inactive. Also, the molecule was called inactive in test [15] and in test [17].
For the molecule `CC(C)(C)c1ccc(S)cc1`, the Potency entry in test [1], in test [2], in test [3], in test [4], in test [5] and in [6] was “inactive” in each case. In addition, the Potency result in test [9], in test [12], in [16], in test [19] and in test [18] was “inactive” throughout. Besides, the molecule was classed as inactive in [7], in test [8], in test [10], in test [11], in test [14] and in test [15]. Also, the call in [17] was inactive.
As to `CC/C(=C\C(=N/O)C(N)=O)C(C)[N+](=O)[O-]` (stereo not drawn), the Potency result in [1], in [2], in test [3], in test [4], in test [5] and in [6] was “inactive” in each case. The Potency entry in test [9], in [16], in test [19], in test [18] and in test [20] was “inactive” throughout. Moreover, the result in test [7], in [8], in test [14], in test [15] and in test [17] was inactive.
